Results from article PMC5540273 (PLoS ONE, 2017).

How the values were obtained:
Details in all cases: concentration: 1 μM, replicates: in singlicate; n = 1
TRPM6 = system: TRPM6
TSSK1B = system: TSSK1B
TSSK3 = system: TSSK3
TTK = system: TTK
TXK = system: TXK
[1] = system: TYK2(JH1domain-catalytic)
[2] = system: TYK2(JH2domain-pseudokinase)
TYRO3 = system: TYRO3
ULK1 = system: ULK1
ULK2 = system: ULK2
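Also: KINOMEscan kinase panel screen.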

In the case of `CCC(=O)c1c(-c2ccccc2)c2cc(Cl)ccc2c(=O)n1Cc1ccc(C(=O)O)cc1`, the “%Inh” value (TRPM6) is reported as 0%, the “%Inh” value (TSSK1B) is reported as 0% and the “%Inh” value (TSSK3) is reported as 0%. The “%Inh” value (TTK) was 0%, the “%Inh” value (TXK) was 0% and the “%Inh” value [1] was 0%. For the same compound, the “%Inh” value [2] was 0%, the “%Inh” value (TYRO3) was 0% and the “%Inh” value (ULK1) was 0%. The “%Inh” value (ULK2) was 2%.

With `Cc1nn2c(=O)cc(N3CCOCC3)nc2n1Cc1cccc(Cl)c1Cl` [GSK2342769] the “%Inh” value (TRPM6) was 0%, the “%Inh” value (TSSK1B) was 0% and the “%Inh” value (TSSK3) was 6%. For the same compound, the “%Inh” value (TTK) was 0%, the “%Inh” value (TXK) was 13% and the “%Inh” value [1] was 10%. The “%Inh” value [2] was 4%, the “%Inh” value (TYRO3) was 0% and the “%Inh” value (ULK1) was 17%. For the same compound, the “%Inh” value (ULK2) was 0%.

With `Nc1nc(N)c2nc(-c3ccccc3)[nH]c2n1` [SKF-12778] the “%Inh” value (TRPM6) was 11%, the “%Inh” value (TSSK1B) was 0% and the “%Inh” value (TSSK3) was 5%. The “%Inh” value (TTK) was 4%, the “%Inh” value (TXK) was 25% and the “%Inh” value [1] was 43%. The “%Inh” value [2] was 74%, the “%Inh” value (TYRO3) was 0% and the “%Inh” value (ULK1) was 16%. The “%Inh” value (ULK2) was 9%.

With `O=C(NCc1cccs1)c1cc(C(=O)c2c(Cl)cccc2Cl)c[nH]1` [GW823670] the “%Inh” value (TRPM6) was 0%, the “%Inh” value (TSSK1B) was 18% and the “%Inh” value (TSSK3) was 0%. For the same compound, the “%Inh” value (TTK) was 9%, the “%Inh” value (TXK) was 0% and the “%Inh” value [1] was 1%. The “%Inh” value [2] was 0%, the “%Inh” value (TYRO3) was 0% and the “%Inh” value (ULK1) was 0%. For the same compound, the “%Inh” value (ULK2) was 29%.
